Reference: PubChem BioAssay AID1159580 (chemical genetic matrix, 2015)
Where “and” joins values, the source holds several entries; their conditions need not be identical. Equal entries are not always repeated. Hit rate of the full screen: of about 5,500 compounds, about 2,000 (36%) were called active. Another 18% or so got no clear call; they are omitted. No stated cut-off is given here; in the data, active means normalized growth mostly below about 0.91 (no sharp cut-off); inconclusive means no clear call, values can overlap the other calls; inactive means mostly above about 0.92. The list shows a part of the results.

Assay: chemical genetic growth profiling, strain panel (AID 1159580);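 further: tested at 20 µM; growth read once vehicle control cultures reached saturation at 30 °C; 1 = growth at the plate median or of vehicle wells; lower values mean less growth of the strain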
Conditions: S. cerevisiae deletion strains, growth OD

Measured: normalized growth

CC1=C(/C=C/C(C)=C/C=C/C(C)=C/C(=O)O)C(C)(C)CCC1
active: locus YDR137W, strain rgp1, hits give low values 0.824 | locus YDR392W, strain spt3, hits give low values 0.513
inactive: locus YAL013W, strain DEP1, hits give low values 0.993 and 1.03 | locus YAL021C, strain ccr4, hits give low values 1.01 | locus YAL026C, strain drs2, hits give low values 0.958 | locus YAL030W, strain snc1, hits give low values 0.996 | locus YAL040C, strain CLN3, hits give low values 1.03 | locus YBL061C, strain skt5, hits give low values 0.952 | locus YBR009C, strain hhf1, hits give low values 0.968 | locus YBR021W, strain FUR4, hits give low values 1.04 | locus YBR023C, strain chs3, hits give low values 0.959 | locus YBR171W, strain sec66, hits give low values 1 | locus YBR229C, strain ROT2, hits give low values 1.01 | locus YBR231C, strain swc5, hits give low values 0.996 | locus YBR279W, strain paf1, hits give low values 0.994 | locus YCL011C, strain gbp2, hits give low values 0.976 | locus YCL016C, strain dcc1, hits give low values 0.951 | locus YCL029C, strain bik1, hits give low values 1.02 | locus YCL061C, strain MRC1 (second series), hits give low values 1.01 | locus YCL061C, strain MRC1, hits give low values 0.969 | locus YCL069W, strain vba3, hits give low values 1 | locus YCR088W, strain abp1, hits give low values 0.993 | locus YDL005C, strain med2, hits give low values 0.998 | locus YDL035C, strain GPR1, hits give low values 0.998 | locus YDL040C, strain nat1, hits give low values 1 | locus YDL074C, strain BRE1, hits give low values 0.995 | locus YDL101C, strain DUN1, hits give low values 1.01 | locus YDL134C, strain PPH21, hits give low values 1.01 | locus YDL185W, strain tfp1, hits give low values 1.03 | locus YDL192W, strain arf1, hits give low values 1.03 | locus YDR001C, strain nth1, hits give low values 1 | locus YDR069C, strain doa4, hits give low values 0.979 | locus YDR101C, strain arx1, hits give low values 1.03 | locus YDR150W, strain NUM1, hits give low values 1.02 and 1.01 | locus YDR159W, strain sac3, hits give low values 0.928 | locus YDR162C, strain NBP2, hits give low values 1.01 | locus YDR195W, strain ref2 1.03 | locus YDR297W, strain sur2, hits give low values 0.991 | locus YDR318W, strain mcm21, hits give low values 1.01 | locus YDR334W, strain swr1, hits give low values 1.02 | locus YDR335W, strain msn5, hits give low values 0.962 | locus YDR363W, strain ESC2, hits give low values 0.994 | locus YDR388W, hits give low values 1.03 | locus YDR502C, strain sam2, hits give low values 1.03 | locus YEL003W, strain gim4, hits give low values 1.01 | locus YEL037C, strain rad23, hits give low values 1 | locus YEL061C, strain CIN8 (second series), hits give low values 1.01 | locus YEL061C, strain CIN8, hits give low values 1.01 | locus YER002W, strain NOP16, hits give low values 1.03 | locus YER015W, strain faa2, hits give low values 0.995 | locus YER016W, strain bim1, hits give low values 0.954 | locus YER110C, hits give low values 1.04 | locus YER111C, strain swi4, hits give low values 1 | locus YER155C, strain BEM2 (second series), hits give low values 0.953 | locus YER155C, strain BEM2, hits give low values 1.01 | locus YER167W, strain BCK2, hits give low values 1.01 | locus YFR010W, strain ubp6, hits give low values 0.99 | locus YGL078C, strain dbp3, hits give low values 1.03 | locus YGL086W, strain mad1, hits give low values 1.02 | locus YGL167C, strain pmr1, hits give low values 1.02 | locus YGL173C, strain kem1, hits give low values 0.97 | locus YGL227W, strain vid30, hits give low values 1.03 | locus YGL240W, strain doc1, hits give low values 0.992 | locus YGL248W, strain PDE1, hits give low values 1.01 | locus YGL253W, strain hxk2, hits give low values 0.99 | locus YGR078C, strain PAC10, hits give low values 0.996 | locus YGR135W, strain pre9, hits give low values 1.01 | locus YGR229C, strain SMI1, hits give low values 0.996 and 0.979 | locus YGR252W, strain gcn5, hits give low values 1.08 | locus YHR013C, strain ard1, hits give low values 0.942 | locus YHR027C, strain rpn1, hits give low values 0.975 | locus YHR030C, strain SLT2, hits give low values 1.01 and 0.982 | locus YHR079C, strain IRE1 (second series), hits give low values 1.01 | locus YHR079C, strain IRE1, hits give low values 1.01 | locus YHR094C, strain hxt1, hits give low values 1.03 | locus YHR129C, strain ARP1, hits give low values 1.01 | locus YHR142W, strain chs7, hits give low values 0.957 | locus YHR200W, strain rpn10, hits give low values 1.04 | locus YIL066C, strain RNR3, hits give low values 1 | locus YIL073C, strain SPO22, hits give low values 1.04 | locus YIL125W, strain kgd1, hits give low values 1.03 | locus YIR030C, strain dcg1, hits give low values 1.03 | locus YJL092W, strain hpr5, hits give low values 0.988 | locus YJL095W, strain BCK1 (second series), hits give low values 0.987 | locus YJL095W, strain BCK1, hits give low values 0.999 and 0.96 | locus YJL115W, strain asf1, hits give low values 1 | locus YJL129C, strain trk1, hits give low values 0.963 | locus YJL134W, strain LCB3, hits give low values 1.01 | locus YJL154C, strain vps35, hits give low values 1.02 | locus YJL164C, strain tpk1, hits give low values 0.971 | locus YJL166W, strain qcr8, hits give low values 0.987 | locus YJL168C, strain set2, hits give low values 1.04 | locus YJL187C, strain SWE1 (second series), hits give low values 1.01 | locus YJL187C, strain SWE1, hits give low values 0.989 | locus YJR043C, strain POL32, hits give low values 1.01 | locus YJR066W, strain TOR1, hits give low values 0.926
